Experimental data reported in PubChem BioAssay (NCI).
Compounds without any hit were thinned out: in the full panel of roughly 79,000, 15% have a hit. Calls of active or inactive are those of the source. Cut-off read from the data, not from the text of the source: active = growth inhibition above about 70%; inactive = the rest.

Key:
[1] = NCI Yeast Anticancer Drug Screen. Data for the rad52 strain (AID 147);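 note: 0% = growth of vehicle-treated control cultures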; conditions: S. cerevisiae rad52 mutant growth inhibition, hits give high values
Procedure, shortened: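 Here a repair-compromised yeast strain receives each compound; its growth is then quantified and normalised to vehicle-only controls.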

[2] = NCI Yeast Anticancer Drug Screen. Data for the wt1 strain (AID 149);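 note: 0% = growth of vehicle-treated wt1 cultures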; conditions: S. cerevisiae wt1 strain (SPY 50644) growth inhibition, hits give high values
Procedure, shortened: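 Each compound is tested on wt1 yeast and the loss of growth versus vehicle gives the inhibition value.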

[3] = NCI Yeast Anticancer Drug Screen. Data for the rad50EPP+ strain (AID 151);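 note: 0% = growth of vehicle-treated control cultures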; conditions: S. cerevisiae rad50 mutant strain, hits give high values
Procedure, shortened: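 Read-out is yeast growth inhibition relative to vehicle; cells used were the rad50EPP+ strain.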

[4] = NCI Yeast Anticancer Drug Screen. Data for the mgt1 strain (AID 153); conditions: S. cerevisiae mgt1 mutant growth inhibition, hits give high values
Procedure, shortened: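 Measured: inhibition of mgt1 yeast growth by compound, normalized to vehicle-treated cultures.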

[5] = NCI Yeast Anticancer Drug Screen. Data for the rad50 strain (AID 155);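 note: 0% = growth of vehicle-only cultures of the same strain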; conditions: S. cerevisiae rad50 strain growth inhibition, hits give high values
Procedure, shortened: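 Vehicle-treated cultures provide the reference for the growth inhibition reported for compound-exposed, repair-deficient yeast.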

[6] = NCI Yeast Anticancer Drug Screen. Data for the mec2-1 strain (AID 157); conditions: S. cerevisiae mec2-1 strain, hits give high values
Procedure, shortened: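 Using mec2-1 yeast: add compound, measure growth, express inhibition versus vehicle-treated cultures.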

[7] = NCI Yeast Anticancer Drug Screen. Data for the rad14 strain (AID 159);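 note: 0% = growth of vehicle-treated control cultures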; conditions: S. cerevisiae rad14 strain growth inhibition, hits give high values
Procedure, shortened: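 Inhibition of growth is reported for a repair-deficient yeast mutant following compound treatment, calculated relative to cultures that received vehicle.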

[8] = NCI Yeast Anticancer Drug Screen. Data for the sgs1 mgt1 strain (AID 161);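 note: 0% = growth of cultures given vehicle only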; conditions: S. cerevisiae sgs1 mgt1 strain, hits give high values
Procedure, shortened: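 Growth of a repair-deficient yeast mutant was monitored after compound treatment and expressed as inhibition relative to vehicle-treated cultures.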

[9] = NCI Yeast Anticancer Drug Screen. Data for the CLN2oe strain (AID 163);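 note: 0% = growth of vehicle-only control cultures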; conditions: S. cerevisiae CLN2oe strain, hits give high values
Procedure, shortened: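 Whole-cell yeast growth assay. A strain engineered for altered cell-cycle control received compound, and inhibition relative to vehicle-treated cultures was recorded.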

[10] = NCI Yeast Anticancer Drug Screen. Data for the cln2 rad14 strain (AID 165);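 note: 0% = growth equal to vehicle treated cultures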; conditions: S. cerevisiae cln2 rad14 strain, hits give high values
Procedure, shortened: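 Yeast strain cln2 rad14, bearing defects in cell cycle control and DNA repair, serves as the test system; values reflect growth inhibition compared with vehicle.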

[11] = NCI Yeast Anticancer Drug Screen. Data for the wt2 strain (AID 169); conditions: S. cerevisiae wt2 strain growth inhibition, hits give high values
Procedure, shortened: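 Treated yeast vs. vehicle-treated yeast: growth inhibition determined.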

[12] = NCI Yeast Anticancer Drug Screen. Data for the sgs1 strain (AID 173);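 note: 0% = growth of vehicle-only control cultures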; conditions: S. cerevisiae sgs1 mutant, hits give high values
Procedure, shortened: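 A genetically defined yeast mutant is incubated with the test compound, and its growth is compared to that of the same strain given vehicle.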

[13] = NCI Yeast Anticancer Drug Screen. Data for the mlh1 rad18 strain (AID 175); conditions: S. cerevisiae mlh1 rad18 strain growth inhibition, hits give high values
Procedure, shortened: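 Steps: expose repair-defective yeast to compound; measure growth; express inhibition against vehicle-treated controls.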

[14] = NCI Yeast Anticancer Drug Screen. Data for the rad18 strain (AID 177); conditions: S. cerevisiae rad18 mutant growth inhibition, hits give high values
Procedure, shortened: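 Measured value is growth inhibition of a yeast strain bearing a DNA repair alteration, referenced to vehicle-treated cells.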

[15] = NCI Yeast Anticancer Drug Screen. Data for the bub3 strain (AID 167); conditions: S. cerevisiae bub3 mutant strain, hits give high values
Procedure, shortened: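 Mutant yeast screening strain plus compound; vehicle-treated cultures serve as the 0% inhibition reference.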

[16] = NCI Yeast Anticancer Drug Screen. Data for the mlh1 strain (AID 171);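 note: 0% = growth of vehicle-treated control cultures of the same strain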; conditions: S. cerevisiae mlh1 strain growth inhibition, hits give high values
Procedure, shortened: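 A yeast strain with a defined genetic lesion serves as the test organism. Cultures receive compound or vehicle, and growth is measured.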

[17] = at 5.0 µM (retest, dose inferred, filed as 0.5)
[18] = at 50.0 µM (retest, dose inferred, filed as 5.0)

Measured: growth inhibition

Cc1ccc(-c2ccc(Nc3c4ccccc4nc4ccccc34)cc2)cn1
active: [1]; at 11.0 µM 90% | [1]; at 33.0 µM 95% | [1]; at 100.0 µM 92% | [2]; at 33.0 µM 90% | [3]; at 11.0 µM 85% | [3]; at 33.0 µM 95% | [3]; at 100.0 µM 95% | [4]; at 33.0 µM 83% | [4]; at 100.0 µM 95% | [5]; [17] 81% | [5]; at 11.0 µM 90% | [5]; at 33.0 µM 93% | [5]; [18] 97% | [5]; at 50.0 µM 97% | [5]; at 100.0 µM 88% | [6]; at 33.0 µM 86% | [6]; [18] 98% | [6]; at 50.0 µM 90.4% | [6]; at 100.0 µM 84% | [7]; at 33.0 µM 75% | [8]; [18] 75% | [8]; at 50.0 µM 80.2% | [9]; at 33.0 µM 85% | [9]; at 100.0 µM 73% | [10]; [18] 70% | [11]; at 33.0 µM 92% | [12]; at 33.0 µM 94% | [12]; at 100.0 µM 88% | [13]; [18] 89% | [13]; at 50.0 µM 90.1% | [14]; at 33.0 µM 89% | [14]; at 100.0 µM 86%
inactive: [1]; at 1.2 µM 6% | [1]; at 3.7 µM 48% | [2]; at 1.2 µM 30% | [2]; at 3.7 µM 20% | [2]; at 11.0 µM 43% | [2]; at 100.0 µM 67% | [3]; at 1.2 µM 22% | [3]; at 3.7 µM 44% | [4]; at 1.2 µM 4% | [4]; at 3.7 µM -5% | [4]; at 11.0 µM 7% | [5]; at 1.2 µM 15% | [5]; at 3.7 µM 60% | [6]; at 1.2 µM -20% | [6]; at 3.7 µM -25% | [6]; [17] 9% | [6]; at 11.0 µM 11% | [7]; at 1.2 µM -27% | [7]; at 3.7 µM -19% | [7]; at 11.0 µM -4% | [7]; at 100.0 µM 59% | [8]; [17] 8% | [9]; at 1.2 µM 15% | [9]; at 3.7 µM 19% | [9]; at 11.0 µM 29% | [10]; [17] 37% | [10]; at 50.0 µM 58.6% | [11]; at 1.2 µM -14% | [11]; at 3.7 µM 2% | [11]; at 11.0 µM 22% | [11]; at 100.0 µM 39% | [12]; at 1.2 µM 3% | [12]; at 3.7 µM 6% | [12]; at 11.0 µM 44% | [13]; [17] 16% | [14]; at 1.2 µM 0% | [14]; at 3.7 µM -10% | [14]; at 11.0 µM 12%

O=C(O)C1OC1(c1cccc(Cl)c1)c1ccccc1Cl (stereo not drawn)
active: [1]; at 100.0 µM 91% | [2]; at 100.0 µM 93% | [4]; at 100.0 µM 95% | [5]; at 50.0 µM 90.1% | [5]; at 100.0 µM 88% | [6]; at 50.0 µM 92% | [6]; at 100.0 µM 94% | [8]; [18] 93% | [8]; at 50.0 µM 93.1% | [9]; at 100.0 µM 93% | [10]; [18] 96% | [10]; at 50.0 µM 90.7% | [15]; at 33.0 µM 70% | [15]; [18] 95% | [15]; at 50.0 µM 89.9% | [15]; at 100.0 µM 92% | [11]; at 100.0 µM 93% | [16]; at 100.0 µM 90% | [12]; at 100.0 µM 90% | [13]; at 50.0 µM 90.5% | [14]; at 100.0 µM 90%
inactive: [1]; at 1.2 µM -9% | [1]; at 3.7 µM -8% | [1]; at 11.0 µM 13% | [1]; at 33.0 µM 56% | [2]; at 1.2 µM -18% | [2]; at 3.7 µM -15% | [2]; at 11.0 µM -15% | [2]; at 33.0 µM 41% | [3]; at 1.2 µM 0% | [3]; at 3.7 µM 9% | [3]; at 11.0 µM 12% | [3]; at 33.0 µM 25% | [3]; at 100.0 µM 36% | [4]; at 1.2 µM 17% | [4]; at 3.7 µM 16% | [4]; at 11.0 µM 28% | [4]; at 33.0 µM 67% | [5]; at 1.2 µM 1% | [5]; at 3.7 µM 7% | [5]; [17] 43% | [5]; at 11.0 µM 12% | [5]; at 33.0 µM 48% | [5]; [18] 59% | [6]; at 1.2 µM -6% | [6]; at 3.7 µM -13% | [6]; [17] 57% | [6]; at 11.0 µM 2% | [6]; at 33.0 µM 58% | [6]; [18] 61% | [8]; [17] -12% | [9]; at 1.2 µM 15% | [9]; at 3.7 µM 16% | [9]; at 11.0 µM 13% | [9]; at 33.0 µM 39% | [10]; [17] 54% | [15]; at 1.2 µM 0% | [15]; at 3.7 µM -5% | [15]; [17] 30% | [15]; at 11.0 µM 9% | [11]; at 1.2 µM -35% | [11]; at 3.7 µM -20% | [11]; at 11.0 µM -18% | [11]; at 33.0 µM 26% | [16]; at 1.2 µM -26% | [16]; at 3.7 µM -25% | [16]; at 11.0 µM -10% | [16]; at 33.0 µM 37% | [12]; at 1.2 µM -13% | [12]; at 3.7 µM -5% | [12]; at 11.0 µM 1% | [12]; at 33.0 µM 51% | [13]; [17] 47% | [13]; [18] 53% | [14]; at 1.2 µM -6% | [14]; at 3.7 µM -16% | [14]; at 11.0 µM 3% | [14]; at 33.0 µM 57%
